Assay results as given in PubChem BioAssay.
Inconclusive results are not listed. For part of these data: Entries with a potency or affinity are not part of this list. Active and inactive are the calls of the source. Unless noted, no rule for the calls is given here.

How the values were obtained:
[1] = P. berghei load reduction in hepatocytes – cell-based, HepG2, luciferase luminescence, HepG2 viability, primary screen (AID 624349; in the data active = parasite load remaining mostly below about 12%, no sharp cut-off; inactive = mostly above about 10%;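 also: 100% = mean of DMSO negative control wells on the same plate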); conditions: P. berghei liver stage in HepG2, luciferase luminescence, concentration not given here; parasite load remaining: stronger effect = lower value; viability: measured here: HepG2 viability without parasites
[2] = signal quenchers or enhancers, Cy5 substrate/SSB – biochemical, NIH Clinical Collection, E. coli SSB, artefact control for HCV NS3 helicase inhibitor project (AID 743268); conditions: Cy5-oligo bound E. coli SSB, fluorescence interference
[3] = tested on: Hepatitis C virus NS3 helicase; experiment: blockers of NS3h binding to DNA – biochemical, fluorescence polarization, NIH Clinical Collection, primary screen (AID 743270); conditions: NS3 helicase binding to Cy5-dT15 DNA, stronger effect = higher value, concentration not given here
[4] = biological target: Single-stranded DNA-binding protein (Escherichia coli (strain K12)) (UniProt P0AGE0); experiment: SSB-ssDNA binding inhibitors – biochemical, fluorescence polarization, NIH Clinical Collection, counter-screen for HCV NS3 helicase inhibitor project (AID 743271; in the data active = inhibition above about 28%); conditions: E. coli SSB-DNA binding, stronger effect = higher value, concentration not given here
[5] = compounds distorting NS3 helicase fluorescence signal – biochemical, NIH Clinical Collection, artefact control for HCV NS3 helicase inhibitor project (AID 743272); conditions: fluorescence interference counterscreen, HCV NS3 helicase assay; stronger effect = lower value;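 also: HCV NS3 helicase with a Cy5 labelled single stranded DNA probe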
[6] = tested on: Neuropilin-2 / VEGF-C interaction (human); experiment: small molecules blocking Neuropilin-2/VEGF-C interaction – biochemical, microplate binding format, z-score (AID 743281); conditions: microplate NRP2/VEGF-C binding assay; stronger effect = lower value
[7] = modulation of C. elegans fzo-1 (AID 1259413);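 also: fzo-1 mutant C. elegans worms in liquid wells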; conditions: C. elegans fzo-1 modulator screen, mean read-out; stronger effect = higher value
[8] = EMT-state selective cytotoxicity in co-culture – imaging, PC-3E GFP, TEM4-18 mCherry, primary screen (AID 1345086;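 active = compounds killing one labelled cell type while sparing the other, by normalised counts and ratio limits, not self-fluorescent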;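 as to all read-outs here: cells exposed to compound for 72 h before imaging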;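 as to red/green cell ratio (normalised): normalised mesenchymal count divided by normalised epithelial count so high means epithelial killing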); conditions: PC-3E GFP / TEM4-18 mCherry co-culture, imaging cell counts, at 1 µM; for red/green cell ratio (normalised): actives lie on both sides
[9] = viability loss with induced miR-34 in A549 – imaging, A549 dox-inducible miR-34, nuclei and caspase counts, primary screen (AID 1347080;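 active = compounds whose cell count with miR-34 switched on is under 0.7 times the count with it off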); conditions: A549 miR-34 inducible, Hoechst nuclei count, 48 h
[10] = MELAS cybrid and Rieske KO viability enhancers – cell-based, MELAS cybrids, Rieske KO mouse fibroblasts, CellTiter-Glo, primary screen (AID 1508586;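 active = mean z-score across replicates of 1.96 or higher in either the MELAS or the Rieske mutant cell line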;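 also: z relative to plate mean and SD of compound and empty wells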); conditions: low glucose
[11] = biological target: NAD(+) hydrolase SARM1 (Homo sapiens) (UniProt Q6SZW1); experiment: blocking NAD cleavage by SARM1 SAM-TIR – cell lysate, NAD-Glo luminescence (AID 1508614;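 active = compound whose remaining NAD level is above about 45 nM, limit read from the data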;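 also: higher remaining NAD means stronger inhibition of SARM1 NADase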); conditions: SAM-TIR HEK293T lysate NADase, at 1 µM, stronger effect = higher value
Chain of NAD(+) hydrolase SARM1 (Homo sapiens) (Q6SZW1 whole entry, looked up): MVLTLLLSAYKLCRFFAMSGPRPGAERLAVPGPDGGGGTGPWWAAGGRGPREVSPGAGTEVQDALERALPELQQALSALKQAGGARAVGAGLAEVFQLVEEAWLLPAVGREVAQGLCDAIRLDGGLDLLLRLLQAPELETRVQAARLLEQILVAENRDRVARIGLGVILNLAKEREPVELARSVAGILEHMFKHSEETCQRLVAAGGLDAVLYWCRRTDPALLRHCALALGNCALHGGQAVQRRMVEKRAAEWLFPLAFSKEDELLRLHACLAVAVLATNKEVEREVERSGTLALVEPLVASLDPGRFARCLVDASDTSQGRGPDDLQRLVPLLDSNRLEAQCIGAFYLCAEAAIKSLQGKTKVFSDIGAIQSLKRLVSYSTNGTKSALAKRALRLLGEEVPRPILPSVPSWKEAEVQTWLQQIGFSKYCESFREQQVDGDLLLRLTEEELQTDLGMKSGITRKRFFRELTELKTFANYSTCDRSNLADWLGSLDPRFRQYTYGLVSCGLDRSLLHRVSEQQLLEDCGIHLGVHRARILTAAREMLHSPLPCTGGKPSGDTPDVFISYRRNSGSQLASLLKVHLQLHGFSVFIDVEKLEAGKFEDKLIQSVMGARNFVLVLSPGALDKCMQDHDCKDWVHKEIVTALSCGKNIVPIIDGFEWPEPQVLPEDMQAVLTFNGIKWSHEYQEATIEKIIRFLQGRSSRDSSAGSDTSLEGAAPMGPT

[12] = galactose survival enhancers in mitochondrial complex I cybrids – cell-based, galactose medium, ATP luminescence, primary screen (AID 1645843;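 active = z-score of at least 1.8 in each of two replicates, scored against plate mean and spread of sample wells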;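 also: positive z means more ATP and so rescue of galactose-driven cybrid death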); conditions: complex I mutant cybrid cells, 72 h, stronger effect = higher value
[13] = biological target: ATP-dependent translocase ABCB1 (Homo sapiens) (UniProt P08183); experiment: P-glycoprotein substrate transport blockade – cell-based (AID 377; in the data active = fluorescence slope change above about 50%); conditions: MDR1-expressing cells, fluorescent substrate accumulation slope; stronger effect = higher value; concentration not given here
Chain of ATP-dependent translocase ABCB1 (Homo sapiens) (P08183 whole entry, looked up): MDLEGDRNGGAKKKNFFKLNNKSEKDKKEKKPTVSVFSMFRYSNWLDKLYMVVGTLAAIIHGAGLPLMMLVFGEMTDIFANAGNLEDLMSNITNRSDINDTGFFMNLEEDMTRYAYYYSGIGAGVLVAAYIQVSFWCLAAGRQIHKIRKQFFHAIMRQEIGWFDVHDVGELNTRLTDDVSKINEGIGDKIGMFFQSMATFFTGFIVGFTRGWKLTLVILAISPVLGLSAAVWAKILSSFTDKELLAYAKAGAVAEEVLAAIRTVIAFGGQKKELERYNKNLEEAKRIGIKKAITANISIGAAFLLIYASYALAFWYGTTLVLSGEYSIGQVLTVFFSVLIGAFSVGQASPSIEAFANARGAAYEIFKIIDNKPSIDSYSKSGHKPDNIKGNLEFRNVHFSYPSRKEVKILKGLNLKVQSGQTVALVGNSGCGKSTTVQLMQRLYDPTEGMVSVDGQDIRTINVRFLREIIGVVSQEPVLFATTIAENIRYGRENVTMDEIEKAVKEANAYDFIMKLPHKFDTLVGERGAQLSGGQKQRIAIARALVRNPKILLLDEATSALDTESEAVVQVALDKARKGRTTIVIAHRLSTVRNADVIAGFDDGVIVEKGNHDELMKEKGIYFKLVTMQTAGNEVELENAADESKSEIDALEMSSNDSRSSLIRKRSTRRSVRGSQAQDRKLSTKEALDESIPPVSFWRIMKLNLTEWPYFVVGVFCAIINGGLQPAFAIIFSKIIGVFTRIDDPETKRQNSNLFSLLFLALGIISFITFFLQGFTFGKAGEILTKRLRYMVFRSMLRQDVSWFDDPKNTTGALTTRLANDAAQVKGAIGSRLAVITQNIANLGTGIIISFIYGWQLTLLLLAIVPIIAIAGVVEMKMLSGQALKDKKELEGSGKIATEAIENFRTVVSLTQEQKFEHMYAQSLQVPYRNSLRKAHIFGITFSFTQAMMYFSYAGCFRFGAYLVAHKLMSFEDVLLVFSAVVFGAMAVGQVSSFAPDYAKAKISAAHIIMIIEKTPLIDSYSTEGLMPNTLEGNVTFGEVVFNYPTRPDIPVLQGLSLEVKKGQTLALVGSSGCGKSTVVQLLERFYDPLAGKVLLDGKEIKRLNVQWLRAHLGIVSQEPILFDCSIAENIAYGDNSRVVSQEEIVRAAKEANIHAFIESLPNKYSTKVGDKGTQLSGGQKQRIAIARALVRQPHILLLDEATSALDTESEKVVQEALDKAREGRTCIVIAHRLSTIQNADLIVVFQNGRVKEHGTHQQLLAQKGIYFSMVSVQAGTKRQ

[14] = compounds altering viability of human ES cells (AID 493140); conditions: human embryonic stem cell survival screen; stronger effect = higher value;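 also: cells exposed to compounds for four days before counting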
[15] = tested on: Aerobactin synthetase IucA (Klebsiella pneumoniae, hypervirulent); experiment: biochemical IucA inhibition screen of LOPAC library by absorbance (AID 1346212); conditions: IucA enzyme assay, absorbance (OD) readout; stronger effect = lower value;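 tested at 8 µM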;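 also: 100% = no compound wells and 0% = no enzyme wells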
[16] = tested on: F380Y; experiment: BK channel mutant inhibitors and activators – cell-based, U2OS BacMam, thallium flux, beta subunits, selectivity assay, profiling panel (AID 1259406;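 active = thallium flux through the channel raised or lowered by more than 3 SD from vehicle-only wells, actives on both sides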;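 also: initial slope of Thallos dye fluorescence rise after thallium is added; log ratio against the mean of 0.3% DMSO vehicle wells on the same plate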); conditions: U2OS BacMam BK variants, at 30 µM
[17] = tested on: F380Y/beta1; experiment: as above; conditions: U2OS BacMam BK variants, at 30 µM
[18] = tested on: F380Y/beta2Delta; experiment: as above; conditions: U2OS BacMam BK variants, at 30 µM
[19] = tested on: F380Y/beta4; experiment: as above; conditions: U2OS BacMam BK variants, at 30 µM
[20] = biological target: Calcium-activated potassium channel subunit alpha-1 (Homo sapiens) + Leucine-rich repeat-containing protein 26 (Homo sapiens) (UniProt Q12791+Q2I0M4); experiment: as above; conditions: U2OS BacMam BK variants, F380Y/Slo1WT/gamma1, at 30 µM
Chain of Calcium-activated potassium channel subunit alpha-1 (Homo sapiens) + Leucine-rich repeat-containing protein 26 (Homo sapiens) (Q2I0M4 whole entry, looked up, one chain of several): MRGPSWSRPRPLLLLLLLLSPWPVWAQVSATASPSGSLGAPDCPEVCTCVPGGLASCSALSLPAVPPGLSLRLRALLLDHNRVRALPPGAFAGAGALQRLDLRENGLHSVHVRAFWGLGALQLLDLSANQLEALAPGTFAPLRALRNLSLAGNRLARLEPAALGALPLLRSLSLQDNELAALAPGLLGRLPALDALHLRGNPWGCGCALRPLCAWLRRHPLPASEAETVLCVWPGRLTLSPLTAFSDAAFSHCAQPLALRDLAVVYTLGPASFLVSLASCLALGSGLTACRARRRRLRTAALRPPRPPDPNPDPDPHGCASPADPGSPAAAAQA

[21] = tested on: R275C; experiment: as above; conditions: U2OS BacMam BK variants, at 30 µM
[22] = tested on: R275C/beta1; experiment: as above; conditions: U2OS BacMam BK variants, at 30 µM
[23] = tested on: R275C/beta2Delta; experiment: as above; conditions: U2OS BacMam BK variants, at 30 µM
[24] = tested on: R275C/beta4; experiment: as above; conditions: U2OS BacMam BK variants, at 30 µM
[25] = tested on: R275C/Slo1WT/beta2; experiment: as above; conditions: U2OS BacMam BK variants, at 30 µM
[26] = blockers of polyQ-driven CASP3 activation – cell-based (AID 1583); conditions: polyglutamine-induced caspase-3 activation, cell assay; stronger effect = higher value;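 tested at 10 µM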
[27] = yeast 75Q aggregation reduction – 75Q-TubU reporter (AID 1593); conditions: Yeast 75Q polyglutamine aggregation reporter
[28] = restoration of touch response, mutant HTT neurons – whole organism, C. elegans mechanosensory neurons, N-terminal huntingtin (AID 1599); conditions: C. elegans polyQ-huntingtin mechanosensory neurons, stronger effect = higher value
[29] = blockers of cytochrome c efflux from mitochondria – biochemical, purified mitochondria (AID 1603); conditions: stronger effect = lower value;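 also: mouse liver mitochondria challenged with calcium chloride; signal normalized to the plate average as 100%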
[30] = polyglutamine aggregate formation blockers (AID 1604); conditions: polyglutamine-induced protein aggregation inhibition assay; stronger effect = higher value; tested at 2.5 µM
[31] = glutamate transport activators, MN-1 cells, MN-1 cell line (AID 1612); conditions: MN-1 motor neuron cells, stronger effect = higher value;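 also: tested at 1 µM final; 0% = mean of DMSO vehicle wells on each plate; positive means more glutamate uptake than control and negative means less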
[32] = 75Q-TubH aggregate inhibition, S. cerevisiae, yeast (AID 1616); conditions: S. cerevisiae 75Q-TubH polyglutamine aggregation suppression; stronger effect = higher value
[33] = chitosan synthesis blockers in C. neoformans – flow cytometry, Cibacron Brilliant Red staining (AID 1347148); conditions: Cryptococcus neoformans chitosan, stronger effect = lower value; at 10 µM unless noted;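 also: compound exposure lasted three days at 37 degrees C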
[34] = measured here: epithelial PC-3E GFP cell survival
[35] = measured here: mesenchymal TEM4-18 mCherry cell survival
[36] = measured here: relative caspase fold change +Dox/-Dox
[37] = measured here: total cells with miR-34 induction, stronger effect = lower value
[38] = measured here: total cells without miR-34 induction
[39] = MELAS cybrid survival, CellTiter-Glo 48 h, stronger effect = higher value
[40] = Rieske KO mouse fibroblast survival, CellTiter-Glo 72 h

CCN(C(C)=O)c1cccc(-c2ccnc3c(C#N)cnn23)c1
parasite load remaining [1]: 67.8% (inactive) | viability [1]: 71% | fluorescence ratio [2]: 0.96 (inactive) | inhibition [3]: -1.97% (inactive) | inhibition [4]: -3.54% (inactive) | fluorescence ratio [5]: 0.98 (inactive) | z-score [6]: -0.583 (inactive) | mean signal [7]: 228 (inactive) | red/green cell ratio (normalised) [8]: 1.11 (inactive) | normalised cell number [8, 34]: 1.1 | normalised cell number [8, 35]: 1.22 | fold change ([9]; stronger effect = lower value): 0.85 (inactive) | fold change [9, 36]: 1.13 | cell count [9, 37]: 8990 | cell count [9, 38]: 10600 | z-score [10, 39]: 0.804 (inactive) | z-score [10, 40]: 0.277 | remaining NAD [11]: 10 nM (inactive) | z-score [12]: 0.945 (inactive)

COc1ccc2c(c1)C13CCCC[C@@H]1C(C2)N(C)CC3 (stereo partly drawn)
fluorescence slope change [13]: 14.1% (inactive) | survival [14]: 5.75 (inactive) | parasite load remaining [1]: 74.7% (inactive) | viability [1]: 74% | fluorescence ratio [2]: 0.98 (inactive) | inhibition [3]: 0.4% (inactive) | inhibition [4]: 2.21% (inactive) | fluorescence ratio [5]: 0.92 (inactive) | z-score [6]: -0.757 (inactive) | mean signal [7]: 229 (inactive) | remaining activity [15]: 108% (inactive)

C[C@]12CC(=CO)C(=O)C[C@@H]1CC[C@@H]1[C@@H]2CC[C@@]2(C)[C@H]1CC[C@]2(C)O
parasite load remaining [1]: 62.4% (inactive) | viability [1]: 66.1% | fluorescence ratio [2]: 1.04 (inactive) | inhibition [3]: 5.15% (inactive) | inhibition [4]: 3.75% (inactive) | fluorescence ratio [5]: 1.01 (inactive) | z-score [10, 39]: 0.172 (inactive) | z-score [10, 40]: 0.741 | log fold change Tl+ flux [16]: 0.111 (active) | log fold change Tl+ flux [17]: 0.204 (active) | log fold change Tl+ flux [18]: 0.171 (active) | log fold change Tl+ flux [19]: 0.113 (active) | log fold change Tl+ flux [20]: 0.208 (active) | log fold change Tl+ flux [21]: 0.0626 (inactive) | log fold change Tl+ flux [22]: 0.301 (active) | log fold change Tl+ flux [23]: 0.261 (active) | log fold change Tl+ flux [24]: 0.148 (active) | log fold change Tl+ flux [25]: 0.0227 (inactive)

CC[C@@H]1/C=C/C=C/C[C@H](C)[C@@H](O)[C@](C)(O)C(=O)[C@H](C)[C@@H](O)[C@H](C)C(=O)[C@H](C)[C@@H](O)[C@H](C)/C=C/C(=O)O[C@H]2[C@@H](C)[C@@H](CC1)O[C@@]1(CC[C@@H](C)[C@@H](C[C@H](C)O)O1)[C@@H]2C
inhibition [26]: -0.04% | score [27]: -0.11 | rescue above control [28]: -7.82 | cytochrome c release ratio [29]: 1.21 | inhibition of aggregation [30]: -10.6% | glutamate uptake change [31]: 5.74% | aggregation suppression score [32]: 0.0317 | mean signal [7]: 201 (inactive) | red/green cell ratio (normalised) [8]: 0.51 (inactive) | normalised cell number [8, 34]: 1.1 | normalised cell number [8, 35]: 0.56 | fold change ([9]; stronger effect = lower value): 0.872 (inactive) | fold change [9, 36]: 0.921 | cell count [9, 37]: 989 | cell count [9, 38]: 1130 | fold fluorescence [33]: 5.62 [at 63.2 µM] (inactive)

C[C@]12CCC3C(CC[C@H]4C[C@H](O)CC[C@]34C)C1CCC2=O (stereo partly drawn)
red/green cell ratio (normalised) [8]: 1.16 (inactive) | normalised cell number [8, 34]: 0.84 | normalised cell number [8, 35]: 0.97

CC(C)[C@@H]1CC[C@](O)(CCl)[C@@H]2C(=O)OCC(C(=O)O)=C[C@H]21
red/green cell ratio (normalised) ([8]; counts scaled to control wells, 1 = unselective): 0.96 (inactive) | normalised cell number [8, 34]: 1 | normalised cell number [8, 35]: 0.96

CC12CC[C@H]3[C@@H](CC=C4C[C@@H](O)CCC43C)[C@@H]1CCC2=O (stereo partly drawn)
outcome [6]: inactive | mean signal [7]: 245 (inactive)

CC(C)(O)[C@@H]1[C@H]2OC(=O)[C@@H]1C1(O)C[C@H]3O[C@]34C(=O)O[C@H]2[C@]14C (stereo partly drawn) (tested in a mixture with another compound)
outcome [6]: inactive | mean signal [7]: 237 (inactive)

CC12CC[C@H]3[C@@H](CCC4=CC(=O)CC[C@@H]43)[C@@H]1CC[C@@H]2O (stereo partly drawn)
outcome [6]: inactive | mean signal [7]: 225 (inactive)

CC12CCC(=O)C=C1CC[C@@H]1[C@@H]2CCC2(C)[C@@H](O)CC[C@@H]12 (stereo partly drawn)
outcome [6]: inactive | mean signal [7]: 263 (inactive)
